Shown are actives, neighbours in structure and some others; about 4% of the full set was active somewhere.
Mtb FBA inh: Mtb FBA enzyme inhibitors, primary screen, biochemical, fluorescence, strain H37Rv | actives 2.3% (n = 360,000) | purified M. tuberculosis FBA, fluorescence read-out | inhibition, % at 1 µM | Fructose-bisphosphate aldolase (Mycobacterium tuberculosis (strain ATCC 25618 / H37Rv)), …; in the data active = inhibition above about 27%
Rv3671c protease: Rv3671c serine protease inhibitors, primary screen, biochemical, fluorescence polarization, M. tuberculosis H37Rv; actives 0.048% (n = 320,000); inhibition, % at 5.96 µM; in the data active = inhibition above about 38%;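 note: extracellular domain of Rv3671c used as enzyme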
Mtb bLac sens: beta-lactam sensitization of Mtb H37Rv, H37Rv; inhibition, % at 25 µM; actives 0.27% (n = 330,000); M. tuberculosis H37Rv growth with meropenem, percent inhibition; AID 434955, 2010; call rule not given here;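 note: growth measured after seven days incubation then overnight dye step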
UGM FP inh: M. tuberculosis UGM enzyme inhibitors, primary screen, biochemical, fluorescence polarization, single point; UDP-galactopyranose mutase (Mycobacterium tuberculosis (strain ATCC 25618 / H37Rv)), …; purified UGM, fluorescence polarization probe displacement; inhibition, % at 10 µM; actives 0.06% (n = 320,000); in the data active = inhibition above about 10%, passing the limit was not always enough; inconclusive = no clear call, values can overlap the other calls
Target sequence (P9WIQ1 whole entry, looked up): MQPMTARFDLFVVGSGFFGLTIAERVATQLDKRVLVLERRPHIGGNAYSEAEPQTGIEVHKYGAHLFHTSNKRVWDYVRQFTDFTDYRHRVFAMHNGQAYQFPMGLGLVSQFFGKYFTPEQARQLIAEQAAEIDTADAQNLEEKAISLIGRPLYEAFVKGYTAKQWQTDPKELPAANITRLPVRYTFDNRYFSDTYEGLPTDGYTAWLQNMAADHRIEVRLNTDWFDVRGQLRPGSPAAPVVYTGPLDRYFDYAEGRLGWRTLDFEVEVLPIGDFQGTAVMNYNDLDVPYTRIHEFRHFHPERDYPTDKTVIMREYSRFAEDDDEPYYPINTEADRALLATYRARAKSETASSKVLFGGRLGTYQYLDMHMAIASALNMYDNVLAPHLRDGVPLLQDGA
RecA intein inh: Mtb RecA intein splicing inhibitors, primary screen, biochemical, fluorescence, HTS. Protein RecA (Mycobacterium tuberculosis (strain ATCC 25618 / H37Rv)), P9WHJ3. cell-free RecA intein splicing. inhibition, % (concentration not given with the values). actives 0.75% (n = 290,000); in the data active = inhibition above about 30%; inconclusive = no clear call, values can overlap the other calls
GDH-TPI inh: GDH-TPI coupling enzyme inhibitors, primary screen, artefact control for M. tuberculosis FBA inhibitor project, biochemical, absorbance, full deck. inhibition, % at 4.8 µM. GDH-TPI coupled enzyme counterscreen, NADH absorbance. actives 1.2% (n = 360,000). AID 588335, 2011; in the data active = inhibition above about 30%
A number is an active result; . = inactive; ? = inconclusive; / = no result given; + = active, no number.

SMILES	Mtb FBA inh	Rv3671c protease	Mtb bLac sens	UGM FP inh	RecA intein inh	GDH-TPI inh
CN(C)S(=O)(=O)c1cccc(NC(=O)c2ccc3c(c2)S(=O)(=O)N=C2CCCCCN23)c1	.	.	.	.	.	.
O=C(Nc1ccc2ccccc2c1)c1ccc(NS(=O)(=O)c2ccc(Br)s2)cc1	.	.	.	.	.	.
COc1ccc(NS(=O)(=O)c2cccc(C(=O)O)c2)cc1S(=O)(=O)N1CCCCC1	.	.	.	.	/	.
Cc1cc(N(C)C)cc(C)c1N=Nc1cc[n+]([O-])cc1	.	/	/	/	/	.
COc1ccc(-c2cc3nc(C)n(N)c(=O)c3s2)cc1	+	.	.	.	.	32.4
CCCC(=O)N1CCC1(C)C(=O)Nc1ccc2c(c1)OCCO2 (stereo unspecified)	.	/	/	/	/	.
Cc1cccn2c(=O)c3cc(C(=O)NCc4cccnc4)c(=N)n(CC4CCCO4)c3nc12 (stereo unspecified)	+	.	.	.	.	.
CC(=O)c1ccc(S(=O)(=O)N(C)CC(=O)NCc2ccco2)cc1	.	.	.	.	/	.
O=C1CCCC(O)=C1C=Nc1ccc(O)cc1	.	.	.	.	.	35.0
Nc1ccccc1C(=O)N1O[C@@H]2C=C[C@H]1CC2	.	/	/	/	/	.
CCn1ncc(Br)c1C(=O)Nc1ccc(C(C)C)cc1	.	.	.	.	.	.
COc1ccc(/C=N/NC(N)=S)cc1OC(=O)c1cccc2ccccc12	.	.	?	.	.	34
CN(CCN1CCOCC1)C(=O)c1cc(COc2ccc(F)c(F)c2)on1	.	.	.	.	.	.
Cc1cccc(-c2cc(C(=O)Nc3cccnc3)c3ccccc3n2)c1	.	.	.	.	/	.
O=C1CCCC2=C1C1(CCCCC1)N=C(Nc1nc3ccccc3o1)N2	.	.	.	.	.	51
COc1ccc(C2CC(c3cccs3)n3nc(N)nc3N2)cc1 (stereo unspecified)	134.6	.	.	.	.	.
N#CC1(Nc2ccc(C(=O)O)cc2)CCCC1	.	/	/	/	/	.
CCN(CC)C(=O)c1sc2nc(-c3ccccn3)[nH]c(=O)c2c1C	.	.	.	.	.	.
COc1ccc2oc(=N)c(C(=O)Nc3ccc(Cl)cc3)cc2c1	.	.	.	.	.	.
CSc1ccccc1OCc1cc(C(=O)NC2CCOC(C)(C)C2)no1 (stereo unspecified)	.	.	?	.	.	.
O=C(NCc1ccc2c(c1)OCO2)C1CCCCC1	.	.	.	.	.	.
CC1Cc2ccccc2N1Cc1ccc([N+](=O)[O-])cc1 (stereo unspecified)	.	.	.	.	.	.
CCc1ccc(-c2cc(C(=O)O)c3ccccc3n2)s1	152	/	.	.	.	38
Cc1cc(/C=C(/C#N)C(=O)O)c(C)n1-c1cccc2ccccc12	.	.	.	.	.	41
Cc1cc(=O)oc2ccc(OC(C)C(=O)O)cc12 (stereo unspecified)	.	.	.	.	.	.
SMILES	Mtb FBA inh	Rv3671c protease	Mtb bLac sens	UGM FP inh	RecA intein inh	GDH-TPI inh
CC(c1ccccn1)N(C)C(=O)c1ccc2nc(Cc3ccccc3F)oc2c1 (stereo unspecified)	.	.	.	.	.	.
COCCNC(=O)C1(C)CCN(Cc2ccc3ccccc3c2Br)C1 (stereo unspecified)	.	/	/	/	/	.
CCOc1ccc(-c2cncc3nccn23)cc1	+	/	/	/	/	.
CCCCN(C(C)=O)c1c(CC)nc2ccc(C(=O)Nc3cccc(OCC(=O)N(C)C)c3)cn12	.	/	/	/	/	.
CC(C)Oc1ccc(C(=O)N/N=C/c2ccc(-c3ccc(S(=O)(=O)Nc4ncccn4)cc3)o2)cc1	30.9	.	.	.	.	49.5
CC1(C(=O)NCc2ccc3c(c2)OCO3)CCN1C(=O)CC1CCCC1 (stereo unspecified)	.	/	/	/	/	.
Cc1ccsc1/C=N/NC(=O)c1cc(-c2ccncc2)nc2ccccc12	.	.	.	.	.	43
CC(C)(C)C(CO)NC(=O)c1ccc[nH]1 (stereo unspecified)	.	.	.	.	/	.
O=C(c1cnc2sccn2c1=O)N1CCCc2ccccc21	.	.	.	.	.	32
CCOC(=O)C1=NN(c2ccccc2)C2C(=O)N(c3ccccc3OC)C(=O)C12 (stereo unspecified)	.	.	.	.	.	37.9
Cc1ccc2nc(N3CCN(c4cccc(C)c4C)CC3)c3nnnn3c2c1	.	.	.	.	.	.
COC(=O)c1ccc(NC2=C(Cl)C(=O)OC2OC(=O)c2ccccc2)cc1 (stereo unspecified)	.	.	.	.	30	.
COc1cc(C)c(C2NC(=O)c3ccccc3N2)cc1C (stereo unspecified)	.	/	/	/	/	.
O=C(NCc1cccnc1)/C(=C/c1ccc(-c2ccc(Cl)cc2)o1)S(=O)(=O)c1ccccc1	.	.	.	.	35	40
N#Cc1nc(-c2ccc(OCc3ccc(Cl)cc3)cc2)oc1N1CCOCC1	.	.	.	.	.	.
CCOC(=O)C1CCN(CC(=O)c2ccc(O)c(C)c2O)CC1	.	.	.	.	.	32.2
O=C(COc1ccc2ccc(=O)oc2c1)NC1CCCC1	.	.	.	.	.	.
O=C(Nc1cc(C2CC2)nn1-c1ccccc1)c1ccc(F)cc1	.	.	.	.	/	.
O=C(CNC(=O)c1ccco1)OCc1ccccc1F	.	.	.	.	/	.
O=C(N/N=C\c1ccc(O)c([N+](=O)[O-])c1)C1COc2ccccc2O1 (stereo unspecified)	.	.	.	.	.	70
CN(/N=C/c1cc(Cl)cc(Cl)c1O)c1c(Cl)cccc1[N+](=O)[O-]	.	.	.	.	.	37.4
CCOc1ccc(OCCC(=O)N(CCOC)c2c(N)n(Cc3ccccc3)c(=O)[nH]c2=O)cc1	.	/	/	/	/	.
O=C(NC1CC1)c1cc2cc3ccccc3nc2s1	.	.	.	.	.	.
COc1ccccc1CNC(=O)COC(=O)c1cnc(C)cn1	.	/	/	/	/	.
CCOC(=O)C1=CN(C)C=C(C(=O)OCC)C1c1ccsc1	+	.	.	.	.	.
O=C1c2cccc3cccc(c23)C(=O)N1CC1CCN(CC(O)COc2ccc3ccccc3c2)CC1 (stereo unspecified)	.	.	.	.	.	42
O=[N+]([O-])c1cc(-n2cnnn2)c(O)c([N+](=O)[O-])c1	.	.	.	.	.	31.1
O=C(Nc1ccc(Cl)cn1)c1cccc(S(=O)(=O)N2CCCCCC2)c1	.	/	/	/	/	.
CCCN(CC(=O)Nc1ccccc1OC)C(=O)c1cc(-c2ccccc2)nn1-c1ccccc1	.	.	.	.	/	.

Screening data as filed in PubChem.
